Out of some 200,000 compounds screened, about 4,500 (2.2%) were called active. Another 12% or so got no clear call; they are omitted. Calls come from the whole dose curve; as a rule, active = well fitted inhibition curve with a large enough effect; inconclusive = small, poorly fitted or top-dose-only effect, or effect the other way; inactive = flat fitted curve, though single readings scatter. Many of the other results were omitted from the sample, so actives are more common in it than they were.

The values that follow come from PubChem BioAssay AID1476 (National Center for Advancing Translational Sciences (NCATS), 2009).
Potency is the fitted concentration of half-maximal effect.

Cruzipain (Trypanosoma cruzi), sequence (P25779 123-467 limits assumed): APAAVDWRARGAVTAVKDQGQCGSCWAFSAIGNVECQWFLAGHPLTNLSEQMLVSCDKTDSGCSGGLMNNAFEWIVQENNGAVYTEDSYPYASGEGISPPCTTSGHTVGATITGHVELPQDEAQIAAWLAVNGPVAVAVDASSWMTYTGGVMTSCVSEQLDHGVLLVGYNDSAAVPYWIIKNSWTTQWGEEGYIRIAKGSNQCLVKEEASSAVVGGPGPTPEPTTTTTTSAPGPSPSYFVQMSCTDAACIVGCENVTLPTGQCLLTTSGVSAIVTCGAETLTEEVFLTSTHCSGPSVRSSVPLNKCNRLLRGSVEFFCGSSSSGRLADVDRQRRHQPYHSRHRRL

The assay has as its target Cruzipain (Trypanosoma cruzi) (UniProt P25779). Briefly: qHTS Assay for Promiscuous and Specific Inhibitors of Cruzain (without detergent).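 For max response, negative = inhibition: plate controls were enzyme without inhibitor for no effect and buffer without enzyme for full effect.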 Note: nearly all actives have a fitted effect of over 40% in size. Particulars: purified cruzain, Z-FR-AMC fluorescence, no detergent. The method in brief:
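Purified cruzain at 1.5 nM, pre-incubated 15 min with compound at room temperature in 100 mM sodium acetate pH 5.5, 5 mM DTT, 0.00005% Triton X-100. Reaction started with 2 uM Z-FR-AMC; AMC fluorescence increase over 60 s gives rate.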
For `Cc1ccc(OCCSc2nc(-c3cccs3)nc3cc(=O)[nH]n23)cc1Cl`, the max response, negative = inhibition was 3.5% (inactive).

On to `Cc1ccc(Nc2c(-c3ccc(Cl)cc3)nc3sccn23)c(C)c1`, for which the Potency was 31.6 µM (active).

Turning to `Cc1ccc(S(=O)(=O)c2nc(-c3cccs3)oc2N2CCCCC2)cc1`, the max response, negative = inhibition was 3.47% (inactive).

`COc1ccc2ncc3c(-c4ccc(C)c(C)c4)nn(CC(=O)NC4CCCC4)c3c2c1`: the max response, negative = inhibition was 1.87% (inactive).

Take `COc1cccc(C(=O)Nc2ccc3oc(-c4ccc5ccccc5c4)nc3c2)c1`: the Potency is 12.6 µM (active).

In the case of `COc1ccc(C(=O)Cc2cnn(-c3ccccc3)c2)c(O)c1`, the max response, negative = inhibition was 4.15% (inactive).

Turning to `COC(=O)c1cc(NC(=O)CCc2c(C)nc3c4c(C)cc(C)nc4nn3c2C)cc(C(=O)OC)c1`, the max response, negative = inhibition is -14.1% (inactive).

Consider `CCCCn1c(=N)c(S(=O)(=O)c2ccccc2)cc2c(=O)n3cccc(C)c3nc21`, for which the max response, negative = inhibition was 14.5% (inactive).

`Cc1cccc(-n2c(SCC(N)=O)nc3c(oc4ccccc43)c2=O)c1`: the max response, negative = inhibition was -3.27% (inactive).

Regarding `COc1cc2c(cc1OC)C(Nc1ccc(S(N)(=O)=O)cc1)=NC(C)(C)C2`, the max response, negative = inhibition was 5.29% (inactive).

`O=c1cc(CO)oc(CN2CCC(Cc3ccccc3)CC2)c1O`: the max response, negative = inhibition was -8.62% (inactive).

`CCc1nn(CC(=O)NCC(C)c2ccccc2)c(=O)c2cc3occc3n12` (stereo unspecified): the max response, negative = inhibition was -11.2% (inactive).

With `CC(C)c1cc(C(N)=O)c(NC(=O)c2cccc(COc3ccc(Br)cc3)c2)s1`, the Potency is 5.01 µM (active).

As for `CC1=C(c2ccc(F)cc2)S(=O)(=O)N=C1N1CCC(C(=O)NCCc2ccccc2C)CC1`, the max response, negative = inhibition was -2.21% (inactive).

Turning to `CCOc1ccc(C(=O)c2cn(Cc3ccc(F)cc3)c3ccc(F)cc3c2=O)cc1`, the max response, negative = inhibition is 3.78% (inactive).

As for `COc1ccc(NC(=S)NCc2cccs2)c(OC)c1`, the max response, negative = inhibition is 1.46% (inactive).

On to `O=C(c1cn(-c2ccccc2)nc1-c1cccnc1)N1CCCCC1`, for which the max response, negative = inhibition was -0.942% (inactive).

As for `COC(=O)CSc1nc(C2CC2)nc2ccccc12`, the max response, negative = inhibition is -5.14% (inactive).

For `CCCn1c2ccccc2c2cnn(CC(=O)N3CCCC(C(=O)OCC)C3)c(=O)c21` (stereo unspecified), the max response, negative = inhibition was -0.857% (inactive).

For `COc1ccc(-c2nc(C)c(CCNC(=O)c3ccc(C(F)(F)F)cc3)s2)cc1OC`, the max response, negative = inhibition was 17.5% (inactive).

Turning to `O=C(c1cc2sccc2n1Cc1ccc(F)cc1)N1CCc2ccccc21`, the Potency was 25.1 µM (active).

In the case of `COc1ccc(NC(=O)Cn2c(=O)n(Cc3ccco3)c(=O)c3ccccc32)cc1`, the max response, negative = inhibition was -4.83% (inactive).

Regarding `CCCCSc1ncnc2c1sc1nc(N3CCOCC3)c3c(c12)CCCC3`, the max response, negative = inhibition is 3.5% (inactive).

Regarding `Clc1ccccc1CSc1nnc(-c2ccco2)c(-c2ccco2)n1`, the Potency is 15.8 µM (active).

In the case of `COc1ccccc1N1CCN(C(=O)Cn2nnc(-c3cccs3)n2)CC1`, the max response, negative = inhibition was -5.5% (inactive).

As for `CCOc1ccc(S(=O)(=O)c2cn(Cc3ccc(OC)cc3)c3ccc(F)cc3c2=O)cc1`, the max response, negative = inhibition is 0.948% (inactive).

Take `Cc1c(Br)c([N+](=O)[O-])nn1CC(=O)Nc1sc2c(c1C(=O)OC(C)C)CCC(C)C2` (stereo unspecified): the Potency is 15.8 µM (active).

In the case of `CCc1c(C)sc(NC(=O)C2c3ccccc3Oc3ccccc32)c1C(=O)OC(C)C`, the max response, negative = inhibition is -24.3% (inactive).

As for `CCC(=O)N1CCc2cc(S(=O)(=O)NC(C(=O)NCCc3ccc(C)cc3)C(C)C)ccc21` (stereo unspecified), the max response, negative = inhibition is -12.9% (inactive).

Consider `Cc1cccc(C(=O)Nc2ccc(-c3nc4ncccc4o3)cc2C)c1`, for which the max response, negative = inhibition was -6.61% (inactive).

For the compound `COc1ccccc1NC(=O)CSC1=Nc2ccccc2C2=NC(CC(=O)NCc3cccs3)C(=O)N12` (stereo unspecified), the max response, negative = inhibition is -5.88% (inactive).

Consider `CCc1ccccc1NC(=O)CSc1nnc(-c2ccccc2)c(-c2ccccc2)n1`, for which the max response, negative = inhibition was -0.884% (inactive).

Regarding `COc1ccc(OC)c(NC(=O)Cn2c(=O)n(Cc3ccccc3)c(=O)c3ccccc32)c1`, the max response, negative = inhibition is -9.43% (inactive).

As for `Cc1ccc2nc(NC(=O)c3nc(SCc4ccccc4F)ncc3Cl)sc2c1`, the max response, negative = inhibition is 16.1% (inactive).

As to `CCC(=O)N1CCc2cc(S(=O)(=O)NC(CC(C)C)C(=O)NCCc3cccc(C)c3)ccc21` (stereo unspecified), the max response, negative = inhibition is -3.67% (inactive).

Regarding `O=c1cnc2cnc(Nc3ccccc3)nc2n1Cc1ccc(F)cc1`, the Potency was 20 µM (active).

As to `O=C(O)c1ccc(Nc2nc(-c3ccccc3)c3cc(Br)ccc3n2)cc1`, the max response, negative = inhibition was 27.1% (inactive).

In the case of `Brc1ccc(-c2csc(N/N=C/c3ccc4c(c3)OCO4)n2)cc1`, the Potency was 10 µM (active).

On to `COc1ccccc1N1CCN(C(=O)c2cc(-c3ccc(Br)cc3)on2)CC1`, for which the max response, negative = inhibition is 16.1% (inactive).

For the compound `COc1cccc2c1cc1c(=O)n(CC(=O)N3CCN(c4ccccc4)CC3)nc(C)n12`, the max response, negative = inhibition is -2.78% (inactive).

On to `COC(=O)c1c(NC(=O)CCCOc2ccccc2)sc2c1CCC(C)C2` (stereo unspecified), for which the max response, negative = inhibition was 0.0824% (inactive).
